# Assay outcomes (PubChem BioAssay)
# Sampled rows, rich in hits. Any-hit rate of the full collection: about 2.4%.
# POLI inh = inhibitors of human DNA polymerase iota. Q9UNA4. Pol iota fluorescent replication assay, 10 min. Potency, µM (top dose mostly 115 µM), usual class: inhibitors. 1% of 390,000 active
#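 Fluorescent replication assay read twice, at 0 min and 10 min after adding 50 nM (final) substrate. Enzyme (10 nM) and compounds were first incubated 15 min at room temperature; enzyme-free buffer wells were negative controls.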
# FEN1 inhibitor = blocks human flap endonuclease 1; P39748; Potency, µM (doses to about 114 µM), most hits filed as inhibitors; Recombinant FEN1 flap cleavage, fluorescence, 15 min; 0.35% of 390,000 active; also: nearly all actives have a fitted effect of over 65% in size
# Target sequence (P39748 whole entry, looked up): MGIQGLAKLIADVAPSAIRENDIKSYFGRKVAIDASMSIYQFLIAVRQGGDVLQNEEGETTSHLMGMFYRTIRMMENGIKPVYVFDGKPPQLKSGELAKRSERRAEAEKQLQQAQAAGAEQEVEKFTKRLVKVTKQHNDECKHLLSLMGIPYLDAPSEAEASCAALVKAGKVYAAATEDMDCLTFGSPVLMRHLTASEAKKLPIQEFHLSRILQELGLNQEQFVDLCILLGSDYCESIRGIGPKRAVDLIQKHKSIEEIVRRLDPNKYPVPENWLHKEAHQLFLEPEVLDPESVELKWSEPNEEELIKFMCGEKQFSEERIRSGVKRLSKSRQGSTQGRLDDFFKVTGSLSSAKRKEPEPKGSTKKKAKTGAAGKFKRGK
#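 FEN1 at 10 nM preincubated with compounds 15 min at room temperature, then flap DNA substrate added at 50 nM final. Signal read at 0 and 15 min; concentration-response fitted with four-parameter Hill equation.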
# POLH inh = blocks human DNA polymerase eta activity. Q9Y253. recombinant Pol eta, fluorescent DNA replication assay. Potency, µM (series often up to 114 µM), actives largely listed as inhibitors. 1.2% of 390,000 active. AID 588591
#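 Pol eta at 10 nM preincubated with compounds 15 min at room temperature; reaction started with fluorescent substrate (50 nM final) and read kinetically at 0 and 10 min.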
# POLK inh = blocks human DNA polymerase kappa activity. 0.53% of 400,000 active. Potency, µM (top dose mostly 107 µM), hits mostly inhibitors. purified Pol kappa, fluorescent DNA synthesis assay, 10 min. Q9UBT6
#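 10 nM Pol kappa preincubated 15 min at room temperature with compounds, then reaction started with substrate at 50 nM final. Fluorescence read kinetically at 0 and 10 min; buffer-only wells served as negative control.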
# POLB inh = DNA polymerase beta (human) inhibition. Pol beta primer extension/strand displacement, fluorescence kinetic. Potency, µM (titrated, usually from 114 µM), most hits filed as inhibitors. 1.3% of 340,000 active
#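 Reaction started by 50 nM substrate onto compound-treated Pol beta (10 nM, 15 min preincubation, room temperature); plates read at 0 min and 10 min. Normalized concentration-effect data fitted by four-parameter Hill equation.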
# WRN inhibitor = blocks human WRN helicase. Q14191. WRN helicase unwinding, fluorescent forked duplex, kinetic. Potency, µM (top dose mostly 114 µM), usual class: inhibitors. 0.46% of 360,000 active. AID 651768; also: nearly all actives have a fitted effect of over 55% in size
#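 WRN at 20 nM final was preincubated with compound for 15 min at room temperature; reaction started with 100 nM forked duplex oligonucleotide carrying fluorophore and quencher plus 2 mM ATP (final). Unwinding followed kinetically by red fluorescence (ex 525/em 598 nm).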
# Hits are given with their value; n = inactive; u = inconclusive; x = no result shown; ! = a repeat was not active; [ ] = another dose, or the depositor's remark. Calls follow the shape of the dose curve; as a rule, active = well fitted curve in the direction sought with a large enough effect; inconclusive = small, poorly fitted or top-dose-only effect, or another doubt; inactive = no such curve, though single readings can be large; an effect the other way counts as inactive or inconclusive.
SMILES,POLI inh,FEN1 inhibitor,POLH inh,POLK inh,POLB inh,WRN inhibitor
C[C@@H]1C[C@@H]2OC(=O)[C@]3(C)[C@H]2[C@@H](OC3(C)O)[C@]2(C)C(=O)C=C[C@H]12 (stereo partly drawn),u,n,n,n,u,n
O=C(N/N=C/c1ccc([N+](=O)[O-])s1)c1ccncc1,u,n,n,n,n,n
Cc1ccc(-c2ccc(/C=N/NC(N)=S)o2)cc1,n,n,n,n,n,n
O=c1cc(-c2ccc(O)cc2)oc2cc(O)cc(O)c12,u,u,u,20µM!,n,n
Cc1ccc(/C=C2\SC(=S)N(CCCC(=O)Nc3ccccc3C(=O)O)C2=O)cc1,n,u,u,n,n,n
CCCn1nc([N+](=O)[O-])c(C(C#N)c2nc3ccccc3o2)c(Cl)c1=O (stereo not drawn),u,n,22.4µM,n,n,u
COc1cc(OC)c(NS(=O)(=O)c2c(C)nc3sc(C)cn3c2=O)cc1Cl,n,n,n,n,n,x
Cc1cc(C)cc(N2CC(O)=C(c3nc4ccccc4c(=O)[nH]3)C2=N)c1,u,u,u,u,n,50µM
O=C(Cc1cccs1)Nc1ccc(-c2nnn(CC(=O)N3CCOCC3)n2)cc1,n,n,n,n,18µM,n
O=C(Nc1cccc(Cl)c1)c1ccc(=O)[nH]n1,18µM,n,n,n,n,n
Cc1ccc(C(=O)Nc2nnc(S(=O)(=O)N3CCCc4ccccc43)s2)cc1,n,n,89.1µM,n,u,x
Cc1ccc(NC(=O)Cn2cncc2-c2ccc([N+](=O)[O-])cc2)cc1C,u,n,u,n,35.5µM,n
O=C(NNc1ccc(F)cc1F)c1cccs1,n,n,x,n,x,x
COc1ccccc1OCC(=O)N/N=C/C=C/c1ccc([N+](=O)[O-])o1,79µM,n,u,u,32µM,n
COc1cc(-c2noc(-c3ccc(N(C)C)c([N+](=O)[O-])c3)n2)cc(OC)c1OC,u,n,n,n,28.2µM,x
S=c1[nH]nc(-c2ccccc2Cl)n1/N=C/C=C/c1ccco1,u,n,50.1µM,79.4µM,20µM,u
O=C1c2cccc3c(O)ccc(c23)C(=O)N1Cc1ccco1,20µM,u,32µM,u,u,u
COCC(=O)N1CCC[C@@]2(CCN(Cc3ccc(C#N)cc3)C2)C1,x,x,x,n,x,x
COc1ccc(-n2c(O)c(/C=N/NS(=O)(=O)c3cccc([N+](=O)[O-])c3)c3ccccc3c2=O)cc1OC,u,n,n,n,n,14.1µM
COc1ccccc1C=C1SC(=S)NC1=O,u,n,u,n,x,n
C[C@]12CCC(=O)C=C1CC[C@@H]1C2[C@@H](O)C[C@@]2(C)[C@H]1CC[C@]2(O)C(=O)CO (stereo partly drawn),n,x,n,n[19.4 µM],n,x
Cc1csc(NC(=O)Nc2ccc(Cl)cc2)n1,u,n,u,n,28.2µM,n
COC(=O)CSc1nc(-c2ccccc2)cc(-c2ccco2)c1C#N,n,n,n,n,28µM,n
COC(=O)c1ccc(C)c(NC(=O)CCSc2ccc(C)cc2)c1,n,n,n,n,n,n
COc1ccc(NS(=O)(=O)c2cccc(C(=O)N/N=C(/C)c3ccc(-n4ccnc4)cc3)c2)cc1,40µM,n,n,n,x,u
SMILES,POLI inh,FEN1 inhibitor,POLH inh,POLK inh,POLB inh,WRN inhibitor
O=C1CSC(=S)N1N1C(=O)c2cccc([N+](=O)[O-])c2C1=O,x,x,x,x,3.2µM,x
Cc1ccc(N2CCN(S(=O)(=O)c3nnc(NC(=O)c4ccco4)s3)CC2)cc1,n,n,79.4µM,n,u,n[11.6 µM]
Cc1csc(NC(=O)CSc2nsc(SCC(=O)Nc3nc(C)cs3)c2C#N)n1,n,n,n,n,n,n
Cc1coc2c1C(=O)C(=O)c1c-2ccc2c1CCCC2(C)C,u,u,89µM,u,22µM,n[11.6 µM]
Cc1ccc(-c2nc3ncccc3o2)cc1NC(=O)c1ccccc1,n,n,56.2µM,n,n,n[11.6 µM]
CNc1nc(-c2cccnc2)nc2ccccc12,x,x,x,n,x,x
Clc1ccc2c(NNc3ccccc3Cl)ccnc2c1,n,n,n,n,n,n
FC(F)(F)C(F)(F)C(F)(F)C(F)(F)C(F)(F)C(F)(F)F,x,x,x,n[19.4 µM],x,x
COC(=O)c1ccc2c(c1)C(C)(C)C(/C=C/c1ccc(O)cc1)=[N+]2C,25µM,45µM,n,28µM,u,50µM
O=[N+]([O-])c1ccccc1/C=C/C=N/n1c(-c2cc(-c3ccccc3)n[nH]2)n[nH]c1=S,u,u,32µM,n,10µM,n
Cc1ccc(-c2nc3cc(C(C)C)ccc3o2)cc1NC(=O)c1cc([N+](=O)[O-])ccc1N1CCOCC1,n,n,n,n,n,x
CCOC(=O)c1ccc(NC(=O)CSc2ncc(S(=O)(=O)c3ccc(C)c(Cl)c3)c(=O)[nH]2)cc1,u,u,u,n,89µM,x
COc1ccc(-c2noc(-c3ccc(N4CCCCC4)c([N+](=O)[O-])c3)n2)cc1,n,n,n,n,n,x
Cc1ccc(CC#N)c(-c2c(CC#N)ccc(C)c2C)c1C,x,x,n,x,x,n
CN(C)c1ccc(N=Cc2ccnc3ccccc23)cc1,u,45µM,x,n,x,x
Cc1ccc(N=C2NC(=O)/C(=C/c3cccs3)S2)cc1C,n,n,n,n,10µM,n
O=c1cc(-c2ccc(O)cc2)oc2ccccc12,n,n,n,n,28.2µM,n
CCn1c2ccccc2c2cc(NC(=O)CSc3nnc(-c4cccc(OC)c4)n3N)ccc21,u,n,n,n,u,n
Cc1ccccc1C(=O)OCc1cc(=O)n2nc(-c3cccs3)sc2n1,u,n,n,n,32µM,x
COc1ccc(NC(=S)Nc2ccc3nc(C)c(C)nc3c2)cc1,n,n,n,n,n,n
COc1ccc(OC)c(CC2C(=O)Nc3ccc(Br)cc32)c1 (stereo not drawn),n,n,n,n,n,x
Cc1cccc(CNc2ccnc(-c3ccccc3C(F)(F)F)n2)c1,x,x,x,n,x,x
COc1ccc2nc(N=Nc3ccc(N(C)C)cc3)sc2c1,n,n,n,n,n,n
CCC(C)c1ccc(OCC(=O)Nc2ccc3c(c2)C(=O)NC3=O)cc1 (stereo not drawn),n,n,n,n,35.5µM,n
CCN(CC)S(=O)(=O)c1ccc(S(=O)(=O)NCc2cccs2)cc1,n,n,n,n,n,n
